From the supplement of paper PMC6555819

Key:
Assay in all cases: PBM binding z-score (relative to random genomic background probes); higher = stronger binding; sequences stand for … in GC…GCGATTGACAGCGTAGAATGAAGG
[1] = tested on: RARb homodimer (NR concentration 270 nM)
Procedure, shortened: (§1)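 For binding z-scores, the reference was random background probes on custom Agilent 4×180K protein-binding microarrays. These arrays were incubated 1 h with ligand-free nuclear receptor dimers in PBS pH 7.4, 2% milk, 0.02% Triton X-100, 1 mM DTT, 0.2 mg/mL BSA and 0.4 mg/ml salmon testes DNA. Fluorescence was scanned after antibody detection of each partner (one per run) and regression-normalized.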

[2] = tested on: RARg:RXRa (NR concentration 270 nM, RXRa partner concentration 90 nM)
Procedure, shortened: as §1

[3] = tested on: RARg homodimer (NR concentration 270 nM)
Procedure, shortened: as §1

[4] = tested on: RXRa DBDmut IVT, anti-RXR (DBD mutation: RXRa K156A/R161A, NR concentration 90 nM)
Procedure, shortened: as §1

[5] = tested on: RXRa homodimer (NR concentration 180 nM)
Procedure, shortened: as §1

[6] = tested on: THRa:RXRa (NR concentration 90 nM, RXRa partner concentration 90 nM)
Procedure, shortened: as §1

[7] = tested on: THRa homodimer (NR concentration 90 nM)
Procedure, shortened: as §1

[8] = tested on: VDR homodimer (NR concentration 270 nM)
Procedure, shortened: as §1

Sequence	PBM binding z-score [1]	PBM binding z-score [2]	PBM binding z-score [3]	PBM binding z-score [4]	PBM binding z-score [5]	PBM binding z-score [6]	PBM binding z-score [7]	PBM binding z-score [8]
TCTAGCAGGCCAGAGGGACACTCAAGAGGTACGG	0.146	-0.0485	0.179	-0.19	0.112	-0.54	-0.905	-0.834
GCTATTAGTTGAAAGGGAAACCGAATGATTCTCG	-0.448	-0.0918	0.0889	0.797	-0.215	-0.127	-0.399	0.461
CGTCCAAGGTCAAGGTCAGCGAAAGAGACTCGAA	5.23	6.94	7.94	3.44	6.74	4.14	3.58	3.19
TTACCAAGGTGAAACGTCGTTGATGCACGCCTTG	0.238	0.69	0.555	0.0137	1.01	1.59	0.421	-0.415
TCTAGTTGGTCACGGAGGTAACACACGACGGGTA	1.39	1.24	1.7	0.681	1.04	1.12	0.797	0.198
CGTCAAAGTTCAACTAAGGTAACGTAGAGCACGC	4.06	6.15	6.74	4.65	5.34	5.11	1.86	3.92
GGAACGAGGGCAAGTTGAAAGCAGAGTTTGATGG	1.57	1.12	1.98	2.41	0.747	1.12	0.0724	1.92
GGAACGAGGGCAAAGTCGATAGCATCTGTCGACG	0.649	0.932	0.988	2.53	0.723	0.62	-0.445	1.19
ATCGAAAGGTCGAGGTGAGTGTAGAGAAAGGGAA	2.96	4.37	4.06	0.896	4.28	3.21	0.885	0.854
ATCTCTAGGTAAAATTCAGTGAAAGATCGATAGA	-0.326	0.344	0.677	0.391	0.121	0.32	0.151	0.281
TAGCCTAGGTGATGGGCCAGTATACCACGCGAAC	-0.0783	-0.276	-0.196	-1.47	-0.236	-0.153	-0.23	-0.76
TCAGACAGGTGAAGGAAACTCAGGTACGCAGTCG	0.458	0.429	0.359	1.34	0.487	0.592	0.421	0.426
ATCTCTAGGTAAAGATAGTGCAGTGAATGCAAAT	-0.372	0.0561	0.36	-0.368	0.254	0.223	-0.337	-0.144
TCTTGTAGATCACGCAGGTTAAGAAAGCCTGAGT	0.254	0.174	0.0532	0.693	0.723	0.601	-0.33	-0.258
CCTTACGGGTCACTTCAGGTTATAGCATCGGAGT	2.86	4.35	4.1	1.67	4.38	5.04	1.29	1.71
TCGAGTAGGTTAGAGGCATTCAGAATGGCGTCGA	-0.851	-0.25	-0.164	-0.37	0.0736	-1.08	-1.15	-0.449
TCTTGTAGATCAATAGAGTTTAAGAAAGTGCGCT	0.231	0.0376	0.187	0.774	0.274	0.289	-0.976	0.914
AGAATGAGATTATACGTAGATCAGGGAAGAAAGT	-0.466	0.0162	0.288	-0.678	-0.166	-0.438	-0.705	0.0852
CCTACTGGGCCATTCAGAGGTCCTTGATCATATG	0.208	-0.0281	-0.184	-0.26	-0.29	-0.305	-0.128	-0.336

Sequence	PBM binding z-score [1]	PBM binding z-score [2]	PBM binding z-score [3]	PBM binding z-score [4]	PBM binding z-score [5]	PBM binding z-score [6]	PBM binding z-score [7]	PBM binding z-score [8]
CCTCGGGGGACAACAGGAGGTCAGAGCTGCCAGA	3.75	4.66	4.32	0.347	2.89	3.22	1.07	1.19
TCTTGTAGATCACTAGAGGTTAAGAAAGTGCGCT	1.33	0.919	0.66	0.477	1.6	2.43	-0.317	0.162
TCTTGTTGGTCAAAGGTCACACACTCGAAATGCG	5.33	7.36	6.57	2.02	8.27	4.21	2.56	3.06
TCATATAGATAAATGCTAGGTGAAAGTCCGATCT	0.00895	0.12	0.317	1.66	0.786	0.626	0.378	0.203
TCTTGTAGATCAGAGGTTAAGAAAGCCGAAGCCT	0.579	0.522	0.221	0.653	1.5	0.868	-0.337	0.103
ATCTCGAGGTAACAAGTTCAGTGAAAGAGAGGAC	1.83	2.13	1.42	0.518	1.15	2.31	0.969	2.28
AGAATGAGGTTAAGATCAGGGTAACAGAATACAT	1.41	2.69	1.65	1.08	2.85	3.16	1.45	0.804
CCTATTAGTTGACCATAAGGGCTACCGAAGCTCG	1.04	0.591	0.633	0.659	0.214	0.318	0.305	0.787
CCGACTGGGGCAGAAAGGTTACCATGCCATCCGG	2.33	1.54	1.08	-1.07	1.72	1.05	-0.541	-0.201
CCTTACGGGTCAAGGTTATAGTACGGGTGGTACG	3.37	4.78	4.42	1.09	5.14	3.08	1	1.71
TCCTGTAGATCAGCAGGTTAAGAAAGCTGGCCAA	-0.00726	-0.0905	-0.286	0.636	0.412	0.129	-0.526	-0.526
CGTCCAAGGTCAGCAGGCCAGTGAAAGCGACGTG	4.1	5.07	5.77	2.47	3.86	3.74	1.89	1.25
ATCTATAGGTAAAGATAGTTCAGTGAATGCAAAT	1.07	0.887	0.972	0.0561	0.775	0.89	0.0462	0.507
ATCTCTAGGTAACAGTTCAGTGAATCCCGAGGAT	0.815	0.757	0.845	0.0711	0.513	0.831	0.517	0.915
ATATGTAGGTTACATCCGGGTCATTAAGGCTATG	3.03	3.68	2.19	1.31	3.15	3.75	2.8	2.89
TCATGTAGATCAACAGGAGGTTAAGAAAGATCGA	0.329	0.904	0.374	0.621	1.04	0.683	-0.647	0.15
GCTCGGAGGACAAGGTCAGAGTTTTGTCCGTAGA	3.25	3.1	3.94	0.706	2.55	3.11	1.72	0.974
ATCTCTAGGTAAAGTTCAGGGAAAGATCGATAGA	2.7	2.5	2.77	1.38	1.98	1.61	0.441	2.18
TGAATGAGCTTATAAGATCAGGGAACGTTGCAAA	-1.21	-0.305	-0.288	-1.2	-0.211	-0.371	-1.18	-0.577

Sequence	PBM binding z-score [1]	PBM binding z-score [2]	PBM binding z-score [3]	PBM binding z-score [4]	PBM binding z-score [5]	PBM binding z-score [6]	PBM binding z-score [7]	PBM binding z-score [8]
AGTCAAAGTTCACTAGGTAACGTACGATTCAGCT	4.12	4.87	5.61	4.41	3.85	2.2	0.165	4
TCTTGTAGTTCAGCAGGTTAAGAAAGCTGGCCAA	1.53	1.8	1.25	1.53	1.12	0.683	0.0556	0.942
GCTGCTAGGTCAGGTTTGTCAGCTAACGGGTACG	2.21	2.03	2.94	0.952	0.681	1.48	0.489	0.755
ATCTCTAGGTAACAAGTTCAGTAAAAGAGAGGAC	2.18	1.21	1.6	1.08	1.1	1.85	1.12	2.15
TCTATTAGTTGATTAGGGCAACCAAAACAGCGGA	0.623	0.694	0.677	0.92	0.57	0.825	0.291	0.358
ATACCATGGTGATCGTGAGGTCGTTGATACTAAC	1.18	0.425	0.264	0.547	0.893	2.48	1.85	2.87
GCTAGCAGGCCATATGGGTCACTCAATGACGGGC	1.78	1.54	1.39	-0.402	1.43	1	-0.658	-0.276
GCGACTGGGGCATCAGCGGGTTACCATAACTTAA	0.625	0.738	0.196	-0.276	0.347	0.628	-0.267	-0.158
CCGACTGGGGCATAGGTTACCATACTCAGTACGA	0.786	0.922	0.833	-0.223	1.03	0.28	-0.456	-0.332
TAGCCTAGGTCATTGGGCCGGTATAGTACGCATC	2.86	3.58	4.08	0.933	2.62	2.67	0.961	1.35
GCGACTGGGGCATCAGCAGGTTACCATCACTTAA	0.92	0.879	0.45	-0.0239	0.259	0.783	0.0403	-0.183
TGTATTAGTTGAAGGGCAACCGACGAGTCCGTTT	1.63	0.727	1.06	0.401	0.406	0.237	0.213	1.55
TTACCAAGGTGAAAGGTCGTTGTTGCACGCCTTG	2.51	3.79	1.79	0.868	5.4	3.45	1.38	1.08
TCTTGTAGATCAACAGGAGGTTAAGACAGATCGA	0.499	0.964	0.323	0.507	0.916	0.703	-0.723	-0.102
CTCGAAAGGTCGTGCACAGGTGAGTATACCAAAC	3.18	5.89	4.46	2.16	5.32	3.21	0.254	1.42
GCTGCTAGGTCAGGTTGGTCAGCTATCGGGTACG	2.73	2.44	3.56	0.759	0.93	1.84	0.785	0.204
ACTATCAGTTGAGACGAGGGCAACCGATAGGTTG	1.12	0.732	0.78	0.39	0.625	2.59	0.179	0.822
GCTCGGAGGACACGGTCAGAGCTTTGTCCGTAGA	1.35	0.822	1.71	0.29	-0.503	1.36	0.245	-0.453
